# The list is not random: actives were taken first. Their share in the collection is about 2.9%.
# PTAP TSG101 blk: qHTS Assay for Iinhibitors of HIV-1 Budding by Blocking the Interaction of PTAP/TSG101 | 340,000 tested, under 10 active | Potency, µM (series often up to 115 µM), for the others: at the highest dose activity change, negative = inhibition, actives largely listed as inhibitors | Fluorescence polarization, FITC-PTAP peptide / Tsg101 binding | Tumor susceptibility gene 101 protein (Homo sapiens), Q99816; active = well fitted inhibition curve with a large enough effect in the main read-out, with a control signal flat, not every such curve was filed as active; inconclusive = small, poorly fitted or top-dose-only effect, or effect the other way, or a change in a side signal; inactive = no such curve, though single readings can be large or run the other way; note: potency is the fitted concentration of half-maximal effect; % of control where 0% means no effect
# Target sequence (Q99816 whole entry, looked up): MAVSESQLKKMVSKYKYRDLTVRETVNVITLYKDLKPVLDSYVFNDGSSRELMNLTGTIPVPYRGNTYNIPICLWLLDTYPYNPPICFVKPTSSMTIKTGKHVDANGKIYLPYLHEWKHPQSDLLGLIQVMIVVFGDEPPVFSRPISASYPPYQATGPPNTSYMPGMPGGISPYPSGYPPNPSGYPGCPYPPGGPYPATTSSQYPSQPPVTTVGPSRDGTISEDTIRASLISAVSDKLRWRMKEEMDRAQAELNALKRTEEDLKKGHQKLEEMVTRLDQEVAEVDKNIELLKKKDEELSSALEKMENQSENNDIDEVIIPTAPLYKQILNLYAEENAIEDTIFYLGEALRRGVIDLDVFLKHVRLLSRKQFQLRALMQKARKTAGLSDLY
#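 Fluorescence polarization binding of Tsg101 binding domain (10 uM final) to FITC-labeled PTAP peptide (50 nM final) in HEPES pH 7.5 buffer with NaCl, Tween 20, EDTA, TCEP. Compounds added before peptide; binding 20 min at RT.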
# MmCpn inh: Inhibitors of TCP-1 ring complex (TRiC) of Methanococcus maripaludis (MmCpn): qHTS | purified Mm-Cpn ATPase, ADP Transcreener TR-FRET | Potency, µM (top dose mostly 76.9 µM), for inactives: at the top dose activity, negative = inhibition, actives largely listed as inhibitors | actives 0.031% (n = 330,000); active = well fitted inhibition curve with a large enough effect; inconclusive = small, poorly fitted or top-dose-only effect; note: potency is the fitted concentration of half-maximal effect; % is set by controls: 0 for no effect and ±100 for the full control effect; nearly all actives have a fitted effect of over 80% in size
#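 ATPase turnover read by TR-FRET ADP competition (Eu cryptate antibody/ADP-d2, 665/590 nm): 10uM ATP final, 25nM Mm-CPN final, 30 min 37degC after 10-min compound preincubation, pH 7.4 Tris/KCl/MgCl2/DTT buffer.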
# Rango-impB inh: qHTS Assay for Inhibitors of Rango (Ran-regulated importin-beta cargo) - Importin beta complex formation; Importin subunit beta-1 (Homo sapiens), Q14974; Rango CFP/YFP FRET sensor + importin beta, 45 min; Potency, µM (titrated, usually from 92.2 µM), for inactives: top-dose inhibition of complex formation; actives 0.031% (n = 340,000); AID 540263, 2011;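 note: potency is the fitted concentration of half-maximal effect; 0% = DMSO wells and 100% = buffer wells lacking importin beta; nearly all actives have a fitted effect of over 15% in size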
#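 FRET biosensor (snurportin 1 IBB flanked by EYFP and cerulean), 50 nM, with compound 5 min, then 0.125 microM importin beta in PBS, 1 mM DTT, 0.02% Tween-20, 0.1% BSA. CFP/YFP ratio read after 45 min at room temperature; pre-read flags interference.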
# DRD3 agonist: qHTS of D3 Dopamine Receptor Agonist: qHTS; D(3) dopamine receptor (Homo sapiens), P35462; D3R DiscoveRx beta-arrestin cells, luminescence, 90 min; max activation, %; actives 0.58% (n = 410,000); in the data active = max activation above about 30%; note: 0% is about no effect
#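 Agonist-mode cell screen: cells plated at 1500/well and incubated overnight at 37 °C, then exposed to library compounds for 90 min at 37 °C. Detection reagent was added for 30–60 min at room temperature, and luminescence was read.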
# Rango release inh: qHTS Assay for Inhibitors of RanGTP induced Rango (Ran-regulated importin-beta cargo) - Importin beta complex dissociation; AID 540253, 2011; actives 0.071% (n = 340,000); Biochemical FRET Rango-importin beta, RanGTP-induced dissociation; Potency, µM (highest dose often 46.1 µM), for the others: at the top dose activity change, negative = inhibition; Snurportin-1 (Homo sapiens) + GTP-binding nuclear protein Ran (Homo sapiens) + Importin …; note: potency is the fitted concentration of half-maximal effect; % of control where 0% means no effect; nearly all actives have a fitted effect of over 45% in size
#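 Compounds sat 5 min at room temperature with 0.1 uM Rango biosensor plus 0.25 uM importin beta, then FRET pre-read. RanGTP-RCC1 (0.6 uM Ran, 2mM GTP, 0.2 uM RCC1) added for 45 min, and the CFP/YFP post-read measured blocked complex dissociation.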
# DRD3 antagonist: qHTS of D3 Dopamine Receptor Antagonist: qHTS; D3R cells, DiscoveRx beta-arrestin luminescence, antagonist mode; active compounds read low; max response, negative = inhibition, %; actives 2.5% (n = 360,000); in the data active = max response below about -50%; inconclusive = no clear call, values can overlap the other calls; note: % is set by controls: 0 for no effect and ±100 for the full control effect
#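 Cells expressing the human receptor were seeded at 1500 cells/well, incubated overnight at 37 degrees C in 5% CO2, then exposed to library compounds with dopamine controls for 90 minutes at 37 degrees C before luminescent detection.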
# Starred values were filed as active, the others as inactive; ? = inconclusive; · = no result shown; ! = repeats disagree. Unless noted, calls come from the whole dose curve.
SMILES,PTAP TSG101 blk,MmCpn inh,Rango-impB inh,DRD3 agonist,Rango release inh,DRD3 antagonist
COc1ccc(CNC(=O)Cn2c(=O)c3cccn3c3ccccc32)cc1,·,·,·,7,·,·
CCOc1ccc2nc(N3CCCC(C(=O)NCc4ccccc4OC)C3)sc2c1 (stereo unspecified),·,·,·,2,·,·
O=C(NC(c1ccc(Cl)cc1)c1cnccn1)C1CCN(CCOc2ccc(F)cc2)CC1 (stereo unspecified),·,·,·,-26,·,?
OC(CNCC1CCCO1)COc1ccc(OCC(O)CNCC2CCCO2)cc1 (stereo unspecified),-3%,0%,-3%,-7,2%,-22
O=C1C2CCCCN2C(=O)N1CCCCN1CCN(c2cccc(C(F)(F)F)c2)CC1 (stereo unspecified),-6%,·,-1%,-26,-2%,-140*
CCC1CCCCN1CCCNC(=O)c1cc2c(Cl)nc3ccc(C)cc3c2s1 (stereo unspecified),·,·,·,-15,·,·
CC(C)=CC1C=C(C)C(C)C2C(=O)NNC(=O)C12 (stereo unspecified),1%,1%,0%,2,2%,-97*
Cc1ccc(C)c(CN2C(=O)c3ccccc3S(=O)(=O)c3ccc(C(=O)Nc4ccccc4C(F)(F)F)cc32)c1,·,·,·,-3,·,·
Cc1ccc(C(=O)CCC(=O)OCc2nnc(-c3ccccc3)o2)cc1,-1%,2%,1%,3,22%,-60*
O=C(Nc1ccccc1)OCC(CN1CCCCC1)OC(=O)Nc1ccccc1 (stereo unspecified),1%,-1%,?,-80,29%,-89*
COc1cccc(NC(=O)c2ccc(NCCCN3CC(C)CC(C)C3)c([N+](=O)[O-])c2)c1 (stereo unspecified),-1%,-1%,-3%,-17,-10%,?
Cc1ccc(NC(=S)C2=C(O)c3sccc3N(C)S2(=O)=O)cc1,-9%,-3%,?,4,-11%,-88*
Cc1ccc(NC(=O)CSc2nc(-c3ccccc3Cl)nc3cc(=O)[nH]n23)c(C)c1,·,·,·,-17,·,·
Cc1cccc(C(=O)NCC2CCCO2)c1 (stereo unspecified),-4%,1%,0%,3,34%,-54*
COc1cccc(NC(=O)Cn2nc(-c3ccncc3)ccc2=O)c1,·,·,·,1,·,·
CN(CCOc1cccc2ccccc12)Cc1ccccc1,1%,1%,5%,-10,-2%,-76*
COc1ccc(OC)c(C2=NS(=O)(=O)N(C)C(C(=O)Nc3cccc(C(C)=O)c3)=C2)c1,-1%,2%,1%,17,-2%,3
CC1Cc2nc(SCC(=O)NCC3CCCO3)n(C)c(=O)c2S1 (stereo unspecified),0%,-1%,-2%,14,-13%,-53*
C=CCn1c(-c2ccccc2)c[nH]c1=S,-4%,-4%,-4%,-3,-6%,-68*
Cc1ccccc1CCNC(=O)c1ccc(Cn2c(=O)c3cccn3c3cccnc32)cc1,·,·,·,-7,·,·
C[C@H](CO)N1C[C@H](C)[C@@H](CN(C)CC2CCCCC2)Oc2ccc(NC(=O)Cn3cnnn3)cc2C1=O,-4%,-2%,-1%,35*,7%,12
O=C(O)C1CCN(S(=O)(=O)c2cccc3cccnc23)CC1,0%,-1%,-6%,7,-11%,4
COc1ccc(C(C[N+](=O)[O-])C2(c3ccc(OC)c(OC)c3)C(=O)c3ccccc3C2=O)cc1 (stereo unspecified),-3%,1%,0%,-19,2%,-82*
OC(CNCC1COc2ccccc2O1)COc1ccccc1F (stereo unspecified),-2%,-1%,5%,1,-10%,-78*
CC[C@H](C)[C@H](NC(=O)[C@H](Cc1ccccc1)NC(=O)[C@H](C)NC(=O)[C@H](CC(=O)O)NC(=O)[C@H](CCCCN)NC(=O)[C@H](CO)NC(=O)[C@@H]1CCCN1C(=O)[C@@H]1CCC(=O)N1)C(=O)NCC(=O)N[C@@H](CC(C)C)C(=O)N[C@@H](CCSC)C(N)=O,·,·,·,11,·,·
SMILES,PTAP TSG101 blk,MmCpn inh,Rango-impB inh,DRD3 agonist,Rango release inh,DRD3 antagonist
Cc1ccc(-c2noc(CCC(=O)Nc3ccc(C)cn3)n2)cc1,1%,-7%,-1%,-7,10%,-73*
Cc1ccc(Nc2c(-c3ccccn3)nc3cccc(C)n23)cc1,-1%,0%,-1%,-27,-4%,-82*
COc1ccccc1OCCCCN1CCN(C(c2ccccc2)c2ccccc2)CC1,0%,0%,?,-34,-11%,-84*
CC(=O)Nc1ccc(S(=O)(=O)NCc2ccc(C(=O)NCCN3CCCCCC3)cc2)cc1,-14%,-1%,3%,-17,-10%,-53*
COC(=O)c1cc(Br)c(=O)n(Cc2ccco2)c1,-6%,-3%,0%,-9,-8%,-52*
O=C1CC(N2CCN(C/C=C/c3ccccc3)CC2)C(=O)N1CCc1ccccc1 (stereo unspecified),-14%,4%,0%,-20,?,?
COc1ccccc1/C=C/CN1CCC(Oc2ccc(C(=O)N3CCCC3)cc2)CC1,-1%,0%,0%,-13,-10%,-68*
Cc1cccc(N2C(=O)N(c3ccccc3C)C3CS(=O)(=O)CC32)c1 (stereo unspecified),5%,·,0%,-9,0%,-53*
Cc1ccc(SCCN2CCN(CCc3ccccc3)CCC2=O)cc1,0%,2%,-1%,-68,1%,-59*
CCc1ccc(NC(=O)CN2CCN(Cc3ccccc3)S2(=O)=O)cc1,·,·,·,-8,·,·
CCOc1ccc(C2C(C#N)=C(N)Oc3cc(C)n(Cc4ccco4)c(=O)c32)cc1OC (stereo unspecified),-9%,-2%,-2%,3,-4%,-53*
O=C(Nc1cccc(-c2nc3ccccc3o2)c1)c1cccc2c(Cl)cccc12,·,·,·,5,·,·
Nc1cc(C(=O)OCC(=O)Nc2cccc(S(=O)(=O)N3CCOCC3)c2)ccc1Cl,-10%,-5%,1%,2,15%,2
CC(=O)OCC(=O)[C@@]1(O)CCC2C3CCC4=CC(=O)CC[C@]4(C)C3[C@@H](O)C[C@@]21C (stereo partly specified),·,·,·,11,·,·
O=C(Nc1ccccc1Oc1cccnc1)C1CCCN(C/C=C/c2ccccc2)C1 (stereo unspecified),-1%,-1%,0%,-41,31%,-60*
O=C(CSc1nnc(-c2ccco2)n1CC1CCCO1)c1ccc(F)cc1 (stereo unspecified),-10%,0%,0%,6,12%,-67*
Cc1cc(C)cc(NC(=O)CN2CCc3ccccc3C2)c1,-1%,-2%,0%,0,2%,-67*
CC(=O)Oc1ccc2c(c1)C(=O)CCCCCC(=O)O2,·,·,·,0,·,-70*
